This note sets out measurements from PubChem BioAssay.

Calls of active or inactive are those of the source.

Chain of Torsin-1A-interacting protein 2 (Homo sapiens) (Q8NFQ8 whole entry, looked up): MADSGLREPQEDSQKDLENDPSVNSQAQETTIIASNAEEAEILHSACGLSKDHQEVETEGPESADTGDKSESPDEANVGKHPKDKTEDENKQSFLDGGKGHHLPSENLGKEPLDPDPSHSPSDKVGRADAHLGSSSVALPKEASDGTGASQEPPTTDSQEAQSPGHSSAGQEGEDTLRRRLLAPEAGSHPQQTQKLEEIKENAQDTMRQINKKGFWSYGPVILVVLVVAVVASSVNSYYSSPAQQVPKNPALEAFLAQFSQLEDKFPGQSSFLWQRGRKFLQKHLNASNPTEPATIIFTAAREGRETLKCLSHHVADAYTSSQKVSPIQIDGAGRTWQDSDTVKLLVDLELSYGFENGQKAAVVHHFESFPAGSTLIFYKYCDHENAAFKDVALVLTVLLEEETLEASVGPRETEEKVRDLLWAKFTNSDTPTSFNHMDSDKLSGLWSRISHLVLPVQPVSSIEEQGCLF

One experiment concerns the target Torsin-1A-interacting protein 2 (Homo sapiens) (UniProt Q8NFQ8). Briefly: small molecules binding lysate-expressed LULL1 – cell lysate, human LULL1 lysate, 635/667 nm fluorescence, primary screen (AID 1092).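 Also: probe is lysate of COS7 cells overexpressing human LULL1; score merges per-feature 667 nm fluorescence with signal-to-noise.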 The following applies: small-molecule microarray, hLULL1 lysate binding, 635 nm fluorescence; higher = more signal.
In turn, `COc1ccc([Si](C)(C)[C@@H]2[C@@H](CC(=O)N(CCO)Cc3ccccc3)O[C@]3(C(=O)N(Cc4cccc(N5CCCCC5=O)c4)c4ccccc43)[C@H]2C)cc1` displayed a composite z-score of 2.38.
Molecule `COC(=O)[C@]1(CCS(=O)(=O)c2ccccc2)N=C(c2ccc(OCCCO)cc2)O[C@@H]1c1ccccc1N=[N+]=[N-]` registered a composite z-score of 3.23.
`COC(=O)[C@@]1(Cc2ccccc2)[C@H]2c3cc(C(=O)N4CCCC4)n(CCc4ccccn4)c3C[C@H]2CN1C(=O)c1ccccc1` gave a composite z-score of 3.93.
As for `CCCN1C(=O)[C@@]2(Cc3ccccc31)N=C(c1ccc(OCCCO)cc1)O[C@H]2c1ccccc1`, the composite z-score was determined as 2.58.
`COC(=O)[C@@]1(Cc2ccc(F)cc2)[C@H]2c3cc(C(=O)N(C)C)n(Cc4ccc(OC(F)(F)F)cc4)c3C[C@H]2CN1C(=O)c1ccccc1` registered a composite z-score of 0.841.
`CC(=O)N1CC2(CC2)CC1c1ccccc1` (stereo not given) returned a composite z-score of 1.19.
Turning to `CC(C)[Si](C#CCCCC#N)(O[C@H](c1ccccc1)c1cn(Cc2ccccc2)nn1)C(C)C`, the composite z-score was 0.573.
As to `COCCOC(=O)N1C(=O)[C@@]2(c3cc(C#CC4(O)CCCCCC4)ccc31)[C@H](c1ccc(O)cc1)N1[C@H](c3ccccc3)[C@H](c3ccccc3)OC(=O)[C@H]1[C@@H]2C(=O)N1CCN(c2ncccn2)CC1`, the composite z-score was determined as 2.57.
`CC1=C2[C@@H](CCc3ccccc3)OB(O)C[C@@H]2[C@@H]2C(=O)N(Cc3ccccc3)C(=O)[C@@H]2C1` came in with a composite z-score of 1.24.
Same read-out and setting: then `CCOC(=O)C[C@H]1[C@H](OC(=O)Cc2ccc3c(c2)OCO3)[C@@H](NC(=O)C2CCCCC2)c2cc(OCCCO)ccc2N1C(=O)c1ccccc1`, with 0.618; and `COCCCNC(=O)[C@@]1(CCC(=O)OC(C)(C)C)N=C(c2ccc(OCCCO)cc2)O[C@H]1c1ccccc1N=[N+]=[N-]`, with 3.13.
In turn, `[N-]=[N+]=Nc1ccccc1C[C@]1(C(=O)NCC(O)CO)COC(c2ccc(OCCCO)cc2)=N1` (stereo not given in full) had a composite z-score of 3.11.
`CCCC[C@@H](O)C1=C(COC)C[C@H]2C(=O)N(C)C(=O)[C@H]2[C@H]1CO` came in with a composite z-score of -0.419.
`CCCCCCc1nc(Cc2cc(OC)c(OC)c(OC)c2)cc2c1[Si](C(C)C)(C(C)C)OC2` came in with a composite z-score of -0.233.

Tested on in a further experiment: not listed separately
Briefly: optical density change of DRC41 E. coli – strain DRC41, OD650, 24 h, E. coli filamentation project, primary screen (AID 1093).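 Also: MC1000 strain lacking acrAB efflux and sulA so SOS filamentation is blocked; test concentration not given here.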 The following applies: E. coli DRC41 growth, higher = more signal, called active from +8 up or from −8 down.
Take `N#Cc1ccc(NN2C(C(O)c3ccc(Br)cc3)C=CC3C(=O)N(c4ccccc4)C(=O)C32)cc1` (stereo not given): the z-score was -1 (inactive).
On the same count and under the same terms, as for `CC1CC/C=C\[C@H]2OC34C=CCN(c5ccc(Cl)cc5)C(=O)[C@H]3N(C(C)CO)C(=O)[C@]4(C)C2C(=O)O1` (stereo not given in full), the figure is 0.108 (inactive); as for `CO[C@H]1O[C@H](CO)[C@@H](OC(=O)Nc2ccc(Br)cc2)[C@@H]2OC(=O)[C@@H](Cc3ccccc3)C/C=C/C[C@H](Cc3ccccc3)C(=O)O[C@@H]12`, 1.03 (inactive).
As to `CCOC(=O)C[C@H]1[C@H](OC(=O)c2cc3ccccc3oc2=O)[C@@H](NC(=O)c2ccccc2)c2cc(OCCCO)ccc2N1C(=O)c1ccccc1`, the z-score is -0.12 (inactive).
As to `O=C1OCCC=C[C@H]2OC34C=CCN(c5ccc6ccccc6c5)C(=O)[C@H]3N(CCCO)C(=O)[C@@H]4C12` (stereo not given in full), the z-score was 0.843 (inactive).
The same measure, in the same setting: as for `O=C1C2C=CC(C(O)C3CC=CCC3)N(Nc3ccccc3)C2C(=O)N1c1ccccc1` (stereo not given), the figure is -1.6 (inactive).
Turning to `Cc1ccc(S[C@]2(C(=O)NC(C)C)CC(=O)N(Cc3cc(C(F)(F)F)cc(C(F)(F)F)c3)[C@@H]2c2ccc(CO)cc2)cc1`, the z-score is -0.0937 (inactive).
As to `CCOC(=O)C[C@H]1[C@H](OC(=O)c2ccccc2-c2ccccc2)[C@@H](NC(=O)c2ccc3ccccc3n2)c2cc(OCCCO)ccc2N1C(=O)Cc1ccc(OC)cc1`, the z-score is -0.776 (inactive).
Same read-out and setting: as for `CC(C)c1ccc(NN2C(C(O)c3ccc(C#N)cc3)C=CC3C(=O)N(c4ccccc4)C(=O)C32)cc1` (stereo not given), the figure is -1.27 (inactive); as for `CCC#CCN(Cc1ccccc1Br)[C@H](/C=C/C1CC1)[C@@H](O)Cc1ccccc1`, 1.35 (inactive).
As for `C=C[C@@H](OC)[C@H](OC(=O)Nc1ccc(OC)cc1)c1ccc(O)c(F)c1`, the z-score was 1.19 (inactive).
Turning to `C=CCC(OC(C)=O)[C@@H]1[C@@H](N(Cc2ccc(-c3cccc(C(F)(F)F)c3)o2)C(=O)c2ccc(-c3ccccc3)cc2)c2cc(OCCCO)ccc2N1C(=O)Cc1ccc2ccccc2c1` (stereo not given in full), the z-score is -0.898 (inactive).
As to `CCOC(=O)C1=C[C@@H](c2ccccc2)N(S(=O)(=O)c2ccc(C)cc2)[C@H]1c1ccc(OC)cc1`, the z-score was -0.685 (inactive).
Same read-out and setting: then `CS(=O)(=O)CCOC(=O)C1=CC(CCCO)=CC(c2ccc(CN3CCCC3)cc2)N(Cc2sc3ccccc3c2Cl)C=C1C(=O)OCCS(C)(=O)=O` (stereo not given), with -0.853 (inactive); and `CCOC(=O)C[C@H]1[C@H](OC(=O)Cc2ccc3c(c2)OCO3)[C@@H](NC(=O)c2ccc3ccccc3n2)c2cc(OCCCO)ccc2N1C(=O)c1ccc2ccccc2n1`, with 2.22 (inactive).
Take `C=CCC(OC(C)=O)[C@@H]1[C@@H](N(Cc2ccc(-c3ccccc3)cc2)C(=O)c2ccc(-c3ccccc3)cc2)c2cc(OCCCO)ccc2N1C(=O)c1ccc2ccccc2c1` (stereo not given in full): the z-score is -0.728 (inactive).
On the same count and under the same terms, then `Cc1ccc(NN2C(C(O)c3c(F)cccc3Cl)C=CC3C(=O)N(C4CCCCC4)C(=O)C32)cc1` (stereo not given), with -0.0346 (inactive); and `CN(C)C(=O)[C@]1(Cc2ccccc2CN=[N+]=[N-])N=C(c2ccc(OCCCO)cc2)O[C@@H]1c1ccccc1`, with -0.915 (inactive).
Take `Cc1ccc(S[C@]2(C(=O)O)CC(=O)N(C3CCCCC3)[C@@H]2c2ccc(CO)cc2I)cc1`: the z-score is 0.843 (inactive).
On the same count and under the same terms, as for `CCOC(=O)C[C@H]1[C@H](OC(=O)c2cc3ccccc3oc2=O)[C@@H](NC(=O)CC(C)C)c2cc(OCCCO)ccc2N1C(=O)c1ccc2ccccc2n1`, the figure is -0.588 (inactive).
For the molecule `CCOC(=O)C[C@H]1[C@H](OC(=O)c2ccc(-c3ccccc3)cc2)[C@@H](NC(=O)CC(C)C)c2cc(OCCCO)ccc2N1C(=O)c1ccc2ccccc2n1`, the z-score is -0.0583 (inactive).
The same measure, in the same setting: as for `CCOC(=O)C[C@H]1[C@H](OC(=O)c2ccc(C(=O)c3ccccc3)cc2)[C@@H](NC(=O)c2ccc3ccccc3n2)c2cc(OCCCO)ccc2N1C(=O)Cc1ccc(OC)cc1`, the figure is -0.57 (inactive).
On the same count and under the same terms, as for `COc1ccc([Si](C)(C)[C@@H]2[C@@H](CC(=O)N(CCO)Cc3ccccc3)O[C@]3(C(=O)N(Cc4cccc(N5CCCCC5=O)c4)c4ccccc43)[C@H]2C)cc1`, the figure is 1.02 (inactive); as for `COC(=O)[C@]1(CCS(=O)(=O)c2ccccc2)N=C(c2ccc(OCCCO)cc2)O[C@@H]1c1ccccc1N=[N+]=[N-]`, -1.29 (inactive); as for `COC(=O)[C@@]1(Cc2ccccc2)[C@H]2c3cc(C(=O)N4CCCC4)n(CCc4ccccn4)c3C[C@H]2CN1C(=O)c1ccccc1`, 0.026 (inactive).
Turning to `CCCN1C(=O)[C@@]2(Cc3ccccc31)N=C(c1ccc(OCCCO)cc1)O[C@H]2c1ccccc1`, the z-score was -0.0139 (inactive).
Consider `COC(=O)[C@@]1(Cc2ccc(F)cc2)[C@H]2c3cc(C(=O)N(C)C)n(Cc4ccc(OC(F)(F)F)cc4)c3C[C@H]2CN1C(=O)c1ccccc1`, for which the z-score is -0.623 (inactive).
In the case of `CC(=O)N1CC2(CC2)CC1c1ccccc1` (stereo not given), the z-score was 0.0425 (inactive).
For the molecule `CC(C)[Si](C#CCCCC#N)(O[C@H](c1ccccc1)c1cn(Cc2ccccc2)nn1)C(C)C`, the z-score was 1.84 (inactive).
`COCCOC(=O)N1C(=O)[C@@]2(c3cc(C#CC4(O)CCCCCC4)ccc31)[C@H](c1ccc(O)cc1)N1[C@H](c3ccccc3)[C@H](c3ccccc3)OC(=O)[C@H]1[C@@H]2C(=O)N1CCN(c2ncccn2)CC1`: the z-score is -0.321 (inactive).
Turning to `CC1=C2[C@@H](CCc3ccccc3)OB(O)C[C@@H]2[C@@H]2C(=O)N(Cc3ccccc3)C(=O)[C@@H]2C1`, the z-score was -0.116 (inactive).
As to `CCOC(=O)C[C@H]1[C@H](OC(=O)Cc2ccc3c(c2)OCO3)[C@@H](NC(=O)C2CCCCC2)c2cc(OCCCO)ccc2N1C(=O)c1ccccc1`, the z-score is 2.58 (inactive).
On to `COCCCNC(=O)[C@@]1(CCC(=O)OC(C)(C)C)N=C(c2ccc(OCCCO)cc2)O[C@H]1c1ccccc1N=[N+]=[N-]`, for which the z-score was 1.21 (inactive).
Turning to `[N-]=[N+]=Nc1ccccc1C[C@]1(C(=O)NCC(O)CO)COC(c2ccc(OCCCO)cc2)=N1` (stereo not given in full), the z-score was 1.05 (inactive).
As to `CCCC[C@@H](O)C1=C(COC)C[C@H]2C(=O)N(C)C(=O)[C@H]2[C@H]1CO`, the z-score was 1.1 (inactive).
Take `CCCCCCc1nc(Cc2cc(OC)c(OC)c(OC)c2)cc2c1[Si](C(C)C)(C(C)C)OC2`: the z-score is -0.527 (inactive).
